{"source": "paper PMC4336329", "about": "(PLoS ONE, 2015)", "note": "Hit rate of the full screen: of about 310,000 compounds, about 14,000 (4.5%) showed an effect of 50% or more. Effects have a minus sign here. The sample as a whole holds a higher share of strong results than the screen did.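 Also: peak tail current of the secondary pulse compared with the same well before compound.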", "data": [{"biological_target": "human ether-à-go-go-related gene (hERG) potassium channel (human, UniProt Q12809)", "sequence (Q12809 whole entry, looked up)": "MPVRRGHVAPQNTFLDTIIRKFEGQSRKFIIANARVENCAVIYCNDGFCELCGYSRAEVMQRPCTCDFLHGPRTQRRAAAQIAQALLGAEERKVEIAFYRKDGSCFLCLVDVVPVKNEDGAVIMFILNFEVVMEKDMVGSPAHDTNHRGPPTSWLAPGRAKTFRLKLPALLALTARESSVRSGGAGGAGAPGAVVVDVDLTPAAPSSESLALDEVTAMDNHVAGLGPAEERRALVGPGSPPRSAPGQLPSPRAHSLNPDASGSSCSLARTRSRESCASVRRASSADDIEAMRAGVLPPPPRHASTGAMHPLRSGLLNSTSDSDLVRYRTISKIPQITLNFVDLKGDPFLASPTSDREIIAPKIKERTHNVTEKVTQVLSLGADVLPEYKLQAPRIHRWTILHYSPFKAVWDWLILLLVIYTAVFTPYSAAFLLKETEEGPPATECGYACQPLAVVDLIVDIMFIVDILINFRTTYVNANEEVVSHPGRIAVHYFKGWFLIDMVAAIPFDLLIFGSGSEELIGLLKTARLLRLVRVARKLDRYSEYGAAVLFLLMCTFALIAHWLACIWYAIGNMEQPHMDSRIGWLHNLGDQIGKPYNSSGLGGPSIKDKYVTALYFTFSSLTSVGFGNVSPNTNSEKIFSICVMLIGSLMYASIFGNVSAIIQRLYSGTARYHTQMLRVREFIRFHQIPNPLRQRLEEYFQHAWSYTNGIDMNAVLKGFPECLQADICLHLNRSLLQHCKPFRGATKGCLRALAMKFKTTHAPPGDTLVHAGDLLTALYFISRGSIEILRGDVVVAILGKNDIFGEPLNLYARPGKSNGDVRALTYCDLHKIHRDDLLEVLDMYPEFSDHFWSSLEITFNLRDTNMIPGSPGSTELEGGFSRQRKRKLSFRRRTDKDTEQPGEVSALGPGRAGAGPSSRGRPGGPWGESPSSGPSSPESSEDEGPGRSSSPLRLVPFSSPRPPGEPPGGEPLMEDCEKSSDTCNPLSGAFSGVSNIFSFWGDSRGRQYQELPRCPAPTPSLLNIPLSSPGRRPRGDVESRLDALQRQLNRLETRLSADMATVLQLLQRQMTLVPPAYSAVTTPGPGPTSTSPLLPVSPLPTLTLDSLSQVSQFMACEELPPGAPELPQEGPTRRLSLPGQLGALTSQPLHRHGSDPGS", "test": "primary screen, population patch clamp on CHO cells stably expressing hERG; higher = less effect of the substance", "units": {"hERG current change (%, negative = inhibition) at 10uM": "%"}, "values": [{"smiles": "COc1cccc(C(=O)NC2CCN(CC(=O)Nc3cccc(C)c3C)CC2)c1", "hERG current change (%, negative = inhibition) at 10uM": 32.2}, {"smiles": "O=C(NCC1CCCO1)NC1(C(F)(F)F)Oc2ccccc2O1", "note": "(centres unmarked)", "hERG current change (%, negative = inhibition) at 10uM": 1.63}, {"smiles": "Cc1cc(C)cc(NC(=O)C2C3C=CC4(O3)C2C(=O)N(CCCN2CCCCC2)C4C(=O)NC2CCCCC2)c1", "note": "(centres unmarked)", "hERG current change (%, negative = inhibition) at 10uM": 20.7}, {"smiles": "O=[N+]([O-])c1ccc(Oc2c(F)c(F)nc(N3CCCC3)c2F)cc1", "hERG current change (%, negative = inhibition) at 10uM": -19.7}, {"smiles": "O=P(CCN1CCCCC1)(c1ccccc1)c1ccccc1", "hERG current change (%, negative = inhibition) at 10uM": -5.98}, {"smiles": "O=C(Nc1ccccc1)C1=C[C@@H](c2ccccc2)C[C@@H](OCc2ccc(CO)cc2)O1", "hERG current change (%, negative = inhibition) at 10uM": 2.2}, {"smiles": "Cc1cccc(CS(=O)(=O)Cc2ccc(C(=O)O)o2)c1", "hERG current change (%, negative = inhibition) at 10uM": 16.5}, {"smiles": "O=C1N(CC(=O)N2CCc3ccccc32)CCN1Cc1ccccc1Cl", "hERG current change (%, negative = inhibition) at 10uM": -12.1}, {"smiles": "CCCCNC(=S)NNC(=O)c1cc(-c2cccnc2)nc2ccccc12", "hERG current change (%, negative = inhibition) at 10uM": -7.41}, {"smiles": "O=C(Nc1ccccc1)C1=C[C@@H](c2coc3ccccc3c2=O)C[C@@H](OCCCCO)O1", "hERG current change (%, negative = inhibition) at 10uM": -41.1}, {"smiles": "CC(Oc1ccc2oc(-c3ccccc3)c(C(=O)O)c2c1)C(=O)O", "note": "(centres unmarked)", "hERG current change (%, negative = inhibition) at 10uM": 14.7}, {"smiles": "CC1(c2ccccc2)NC(=O)N(CC(=O)Nc2nnc(C3CC3)s2)C1=O", "note": "(centres unmarked)", "hERG current change (%, negative = inhibition) at 10uM": 12.1}, {"smiles": "COc1ccc(NC(=O)CN(C)S(=O)(=O)c2cccc3nsnc23)cc1OC", "hERG current change (%, negative = inhibition) at 10uM": -10.3}, {"smiles": "O=C1CCCN1CC(O)CS(=O)(=O)c1ccc(Cl)cc1", "note": "(centres unmarked)", "hERG current change (%, negative = inhibition) at 10uM": 16.7}, {"smiles": "COc1ccc(C2C3=C(CC(C)(C)CC3=O)Oc3ncn4nc(-c5cccnc5)nc4c32)cc1", "note": "(centres unmarked)", "hERG current change (%, negative = inhibition) at 10uM": -2.59}, {"smiles": "c1ccc(CSc2nnnn2-c2ccccc2)cc1", "hERG current change (%, negative = inhibition) at 10uM": -3.94}, {"smiles": "CN(C)CCN1C(=O)c2oc3ccc(F)cc3c(=O)c2C1c1ccncc1", "note": "(centres unmarked)", "hERG current change (%, negative = inhibition) at 10uM": -2}, {"smiles": "Cc1ccc(NC(=O)Cc2c[nH]c3ccccc23)cc1S(=O)(=O)N1CCCCCC1", "hERG current change (%, negative = inhibition) at 10uM": 14.1}, {"smiles": "CC1(C)COC(/C=C/c2ccc([N+](=O)[O-])cc2)=N1", "hERG current change (%, negative = inhibition) at 10uM": -26.1}, {"smiles": "CC(=O)c1ccc(OCc2cc(C(=O)NCCc3ccc(Cl)cc3)no2)cc1", "hERG current change (%, negative = inhibition) at 10uM": -29.7}, {"smiles": "COc1ccc(S(=O)(=O)N2CCCCC2)cc1NC(=O)c1ccc([N+](=O)[O-])o1", "hERG current change (%, negative = inhibition) at 10uM": -2.81}, {"smiles": "C=CCn1cc(C(=O)c2cc(Br)ccc2O)cc(C#N)c1=O", "hERG current change (%, negative = inhibition) at 10uM": -17.5}, {"smiles": "CCOC(CNC(=O)c1ccc2c(c1)ncn2-c1cccc(F)c1)OCC", "hERG current change (%, negative = inhibition) at 10uM": -17.3}, {"smiles": "Cc1cc(C)c2nc(N3CCC(C(=O)NCCN4CCOCC4)CC3)sc2c1", "hERG current change (%, negative = inhibition) at 10uM": -10.5}, {"smiles": "CSc1ccc(/C=N/NC(=O)CN2CCN(Cc3ccccc3)CC2)cc1", "hERG current change (%, negative = inhibition) at 10uM": -74.6}, {"smiles": "NC(=O)c1ccccc1NC(=O)N1CCOCC1", "hERG current change (%, negative = inhibition) at 10uM": -2.02}, {"smiles": "Cc1ccc(N=C2NC(=O)C(CO)(CO)S2)cc1", "hERG current change (%, negative = inhibition) at 10uM": 16.1}, {"smiles": "Cc1ccc(S(=O)(=O)N2CCN(CCNC(=O)C(=O)Nc3ccc(F)cc3)CC2)cc1", "hERG current change (%, negative = inhibition) at 10uM": 2.09}, {"smiles": "CCOC(=O)CNC(=O)c1ccc(Br)s1", "hERG current change (%, negative = inhibition) at 10uM": -9.48}, {"smiles": "Cc1ccc(NC(=O)CN2C(=O)c3ccccc3C2=O)nc1", "hERG current change (%, negative = inhibition) at 10uM": 6.21}, {"smiles": "CC(Oc1ccccc1F)c1nnc(SCC(=O)NCc2ccc3c(c2)OCO3)o1", "note": "(centres unmarked)", "hERG current change (%, negative = inhibition) at 10uM": -32.1}, {"smiles": "C[C@H](NC(=O)c1nc[nH]c1C(=O)N1CCN(C(=O)OC(C)(C)C)CC1)c1ccccc1", "hERG current change (%, negative = inhibition) at 10uM": 12.4}, {"smiles": "Cl.Oc1ccc(C2=CCNCC2)cc1O", "hERG current change (%, negative = inhibition) at 10uM": 10.1}, {"smiles": "O=C(c1ccc(Cl)c(S(=O)(=O)N2CCCCC2)c1)N1CCN(Cc2ccccc2)CC1", "hERG current change (%, negative = inhibition) at 10uM": -59.1}, {"smiles": "CC1CCN(S(=O)(=O)c2ccc(NC(=O)CN3CCCCCC3)cc2)CC1", "hERG current change (%, negative = inhibition) at 10uM": -31.2}, {"smiles": "[O-][Cl+3]([O-])([O-])[O-].c1ccc(-c2cc(-c3ccccc3)[n+](-c3ccccc3)c(-c3ccccc3)c2)cc1", "hERG current change (%, negative = inhibition) at 10uM": -71.3}, {"smiles": "CC(NC(=O)c1ccc(Cl)c(S(=O)(=O)N2CCCCCC2)c1)c1cccnc1", "note": "(centres unmarked)", "hERG current change (%, negative = inhibition) at 10uM": -52.3}, {"smiles": "C=CCn1c(=O)c2ccccc2n2c(SCC(=O)Nc3sc(C(=O)N(CC)CC)c(C)c3C(=O)OCC)nnc12", "hERG current change (%, negative = inhibition) at 10uM": -52.3}, {"smiles": "O=C(C1=C[C@@H](C2CCCCC2)C[C@@H](OCCCCO)O1)N1CCN(Cc2ccccc2)CC1", "hERG current change (%, negative = inhibition) at 10uM": -50.1}, {"smiles": "O=C(NCc1ccccc1)c1ccc(F)c(S(=O)(=O)N2CCOCC2)c1", "hERG current change (%, negative = inhibition) at 10uM": -17.4}, {"smiles": "COC(=O)c1ccc(CN2CCN(CCCc3ccccc3)C(CCO)C2)cc1", "note": "(centres unmarked)", "hERG current change (%, negative = inhibition) at 10uM": -64.1}, {"smiles": "O=[N+]([O-])c1ccc(NC(=S)N2CCN(c3ccc(F)cc3)CC2)cc1", "hERG current change (%, negative = inhibition) at 10uM": 3.73}, {"smiles": "Cc1cc(S(=O)(=O)NCC(c2ccc3c(c2)OCO3)N2CCOCC2)ccc1F", "note": "(centres unmarked)", "hERG current change (%, negative = inhibition) at 10uM": -20.7}, {"smiles": "CCCn1c2ccccc2c2cnn(CC(=O)NCCCN3C(C)CCCC3C)c(=O)c21", "note": "(centres unmarked)", "hERG current change (%, negative = inhibition) at 10uM": -41.8}]}]}
